From ChEMBL document CHEMBL3988442, “University of Dundee, Small-Polar-MMV Screening Library” (2021) come the findings set out here.

For some of these results: Potency and affinity values are given separately.

What all share (set-up): scale not given: direction of the effect not stated beside the values
In experiment [1] the target is Protein translocase subunit SecA (Escherichia coli (strain K12)) (UniProt P10408). Description: Assay to Identify E. coli SecA ATPase Inhibitors. The format is functional. To be noted: 30 µM.
Chain of Protein translocase subunit SecA (Escherichia coli (strain K12)) (P10408 whole entry): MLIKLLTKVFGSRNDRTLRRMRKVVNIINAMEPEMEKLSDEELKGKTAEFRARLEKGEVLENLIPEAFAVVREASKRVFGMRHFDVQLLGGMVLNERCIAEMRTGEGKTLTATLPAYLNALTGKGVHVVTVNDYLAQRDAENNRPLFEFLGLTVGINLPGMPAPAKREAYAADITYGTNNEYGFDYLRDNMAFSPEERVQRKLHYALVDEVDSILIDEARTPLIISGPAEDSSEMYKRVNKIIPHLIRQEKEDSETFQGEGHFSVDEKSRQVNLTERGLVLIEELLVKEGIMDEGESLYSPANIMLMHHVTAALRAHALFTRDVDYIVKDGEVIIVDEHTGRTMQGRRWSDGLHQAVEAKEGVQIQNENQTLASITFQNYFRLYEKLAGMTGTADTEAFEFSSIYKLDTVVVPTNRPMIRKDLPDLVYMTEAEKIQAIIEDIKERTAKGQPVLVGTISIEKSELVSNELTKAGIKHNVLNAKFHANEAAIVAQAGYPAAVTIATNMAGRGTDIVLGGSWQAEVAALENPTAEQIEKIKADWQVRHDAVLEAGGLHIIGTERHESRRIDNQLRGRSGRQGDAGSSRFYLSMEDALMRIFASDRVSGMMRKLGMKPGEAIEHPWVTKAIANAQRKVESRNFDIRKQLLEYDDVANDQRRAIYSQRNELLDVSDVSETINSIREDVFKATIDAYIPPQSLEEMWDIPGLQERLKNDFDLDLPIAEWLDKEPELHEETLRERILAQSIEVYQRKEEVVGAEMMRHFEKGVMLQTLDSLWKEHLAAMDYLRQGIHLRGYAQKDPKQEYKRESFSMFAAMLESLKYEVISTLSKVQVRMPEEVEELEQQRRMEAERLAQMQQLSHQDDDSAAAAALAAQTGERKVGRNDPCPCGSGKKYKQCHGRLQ
Experiment [2] concerns the target T1, Ubiquitin-activating enzyme e1, putative (Leishmania donovani (strain BPK282A1)) (UniProt E9BSI1).
T1 sequence (whole entry): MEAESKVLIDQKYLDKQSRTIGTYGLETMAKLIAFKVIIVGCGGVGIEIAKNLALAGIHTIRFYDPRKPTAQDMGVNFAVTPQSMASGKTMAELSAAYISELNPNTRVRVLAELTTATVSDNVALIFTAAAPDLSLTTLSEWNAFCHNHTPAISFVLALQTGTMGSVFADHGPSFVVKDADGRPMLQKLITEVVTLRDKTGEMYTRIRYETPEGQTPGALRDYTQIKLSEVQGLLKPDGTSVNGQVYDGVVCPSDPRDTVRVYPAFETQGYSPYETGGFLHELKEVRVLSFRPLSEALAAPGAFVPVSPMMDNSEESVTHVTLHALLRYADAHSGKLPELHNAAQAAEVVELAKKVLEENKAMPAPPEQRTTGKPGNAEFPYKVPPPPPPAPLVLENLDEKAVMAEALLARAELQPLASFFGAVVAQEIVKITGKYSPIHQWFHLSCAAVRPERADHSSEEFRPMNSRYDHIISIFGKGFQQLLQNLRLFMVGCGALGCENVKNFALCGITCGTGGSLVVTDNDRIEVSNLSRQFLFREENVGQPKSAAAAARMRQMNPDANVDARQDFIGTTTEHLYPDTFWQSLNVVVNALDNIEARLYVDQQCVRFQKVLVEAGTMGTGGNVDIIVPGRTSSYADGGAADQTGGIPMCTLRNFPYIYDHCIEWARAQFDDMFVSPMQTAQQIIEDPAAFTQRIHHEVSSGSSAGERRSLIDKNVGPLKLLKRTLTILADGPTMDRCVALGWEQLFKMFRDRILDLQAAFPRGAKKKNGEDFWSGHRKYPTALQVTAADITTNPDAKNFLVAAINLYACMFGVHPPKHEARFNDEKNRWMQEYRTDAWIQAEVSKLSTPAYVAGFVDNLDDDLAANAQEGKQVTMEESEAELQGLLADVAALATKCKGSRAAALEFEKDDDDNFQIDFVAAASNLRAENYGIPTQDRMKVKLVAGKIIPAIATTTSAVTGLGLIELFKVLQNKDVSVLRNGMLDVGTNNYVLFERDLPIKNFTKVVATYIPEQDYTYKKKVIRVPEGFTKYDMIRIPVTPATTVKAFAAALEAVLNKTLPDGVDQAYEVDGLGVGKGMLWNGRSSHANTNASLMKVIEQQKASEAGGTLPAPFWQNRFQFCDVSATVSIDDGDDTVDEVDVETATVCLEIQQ
Briefly: Leishmania donovani Ubiquitin Activating Enzyme (LdE1). To be noted: 30 µM. The format is functional.

The target in experiment [3] is AMP-activated protein kinase, AMPK (Homo sapiens) (UniProt P54646+O43741+P54619+Q9UGJ0+Q9Y478+Q13131+Q9UGI9). Description: AMP-dependent Kinase enzyme assay. An in vitro enzyme assay that detects ADP turnover that is directly proportional to AMPK activity. This uses naive AMPK that is activated during the assay with MK-8722. The format is functional. The following applies: 30 µM.

In experiment [4] the target is Sialic acid-binding Ig-like lectin 9 (Homo sapiens) (UniProt Q9Y336). Briefly: Hs-Siglec9 ALPHAscreen SOP 20170721. The following applies: 10 µM. (In general: Bead proximity is the source of the signal in Alpha formats.)
Chain of Sialic acid-binding Ig-like lectin 9 (Homo sapiens) (Q9Y336 whole entry): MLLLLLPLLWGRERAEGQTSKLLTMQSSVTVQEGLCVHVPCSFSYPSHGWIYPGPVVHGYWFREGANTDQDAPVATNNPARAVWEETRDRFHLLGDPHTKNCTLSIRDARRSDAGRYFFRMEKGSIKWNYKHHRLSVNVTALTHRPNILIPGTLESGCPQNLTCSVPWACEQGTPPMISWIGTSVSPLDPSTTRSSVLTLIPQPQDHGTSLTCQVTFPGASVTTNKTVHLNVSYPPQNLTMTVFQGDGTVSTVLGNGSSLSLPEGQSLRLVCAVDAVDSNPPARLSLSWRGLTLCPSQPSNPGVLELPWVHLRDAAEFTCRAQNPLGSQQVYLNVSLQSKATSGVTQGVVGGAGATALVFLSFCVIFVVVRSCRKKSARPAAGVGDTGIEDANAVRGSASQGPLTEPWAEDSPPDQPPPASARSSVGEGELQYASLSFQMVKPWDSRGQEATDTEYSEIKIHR
A further experiment relates to Trypanosoma cruzi. Description: Trypanosoma cruzi phosphomannomutase and mannose-1-phosphate guanylyltransferase assay. The format is functional. To be noted: 10 µM.
For experiment [5], the target named is T2, Arginase-2, mitochondrial (Homo sapiens) (UniProt P78540).
T2 sequence (whole entry): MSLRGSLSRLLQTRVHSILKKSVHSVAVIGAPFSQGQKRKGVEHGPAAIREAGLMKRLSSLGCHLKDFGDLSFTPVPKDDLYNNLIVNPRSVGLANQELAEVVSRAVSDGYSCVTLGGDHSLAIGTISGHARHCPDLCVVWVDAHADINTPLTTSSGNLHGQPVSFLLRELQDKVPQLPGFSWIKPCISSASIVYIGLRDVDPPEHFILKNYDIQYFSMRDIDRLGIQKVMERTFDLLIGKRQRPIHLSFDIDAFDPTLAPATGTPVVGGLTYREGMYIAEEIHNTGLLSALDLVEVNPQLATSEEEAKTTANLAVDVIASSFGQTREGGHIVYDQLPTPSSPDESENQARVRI
Description: in vitro enzyme assay to detect the production of urea directly proportional to the activity of Arginase II. Also: in the data most compounds retested in dose-response had high values. The format is functional. To be noted: 33.3 µM.

Experiment [6] has as its target T3, Proteasome subunit beta (Trypanosoma cruzi) (UniProt O96673).
T3 sequence (whole entry): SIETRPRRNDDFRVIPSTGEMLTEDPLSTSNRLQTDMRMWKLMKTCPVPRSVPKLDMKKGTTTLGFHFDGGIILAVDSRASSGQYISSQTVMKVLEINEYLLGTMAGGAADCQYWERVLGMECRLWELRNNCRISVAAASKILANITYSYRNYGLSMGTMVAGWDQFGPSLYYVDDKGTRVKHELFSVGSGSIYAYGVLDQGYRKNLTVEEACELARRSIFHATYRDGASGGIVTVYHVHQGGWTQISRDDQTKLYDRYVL
Description: Trypanosoma cruzi proteasome chymotrypsin-like activity (TcProtChymo) assay. Also: in the data most compounds retested in dose-response had high values. The format is functional. To be noted: 9.37 µM.

The species entered for a further experiment is Homo sapiens. Description: To identify inhibition of the IFN signalling (Jak-Stat) pathway via expression of an eGFP reporter gene under the control of an IFN-stimulated response element (ISRE) containing MxA promoter. The format is functional. The following applies: 30 µM. For orientation: A reporter such as luciferase makes a cellular process visible.

Experiment [7] has as its target T4, Tyrosyl-tRNA synthetase, putative (Trypanosoma cruzi (strain CL Brener)) (UniProt Q4DSP6).
T4 sequence (whole entry): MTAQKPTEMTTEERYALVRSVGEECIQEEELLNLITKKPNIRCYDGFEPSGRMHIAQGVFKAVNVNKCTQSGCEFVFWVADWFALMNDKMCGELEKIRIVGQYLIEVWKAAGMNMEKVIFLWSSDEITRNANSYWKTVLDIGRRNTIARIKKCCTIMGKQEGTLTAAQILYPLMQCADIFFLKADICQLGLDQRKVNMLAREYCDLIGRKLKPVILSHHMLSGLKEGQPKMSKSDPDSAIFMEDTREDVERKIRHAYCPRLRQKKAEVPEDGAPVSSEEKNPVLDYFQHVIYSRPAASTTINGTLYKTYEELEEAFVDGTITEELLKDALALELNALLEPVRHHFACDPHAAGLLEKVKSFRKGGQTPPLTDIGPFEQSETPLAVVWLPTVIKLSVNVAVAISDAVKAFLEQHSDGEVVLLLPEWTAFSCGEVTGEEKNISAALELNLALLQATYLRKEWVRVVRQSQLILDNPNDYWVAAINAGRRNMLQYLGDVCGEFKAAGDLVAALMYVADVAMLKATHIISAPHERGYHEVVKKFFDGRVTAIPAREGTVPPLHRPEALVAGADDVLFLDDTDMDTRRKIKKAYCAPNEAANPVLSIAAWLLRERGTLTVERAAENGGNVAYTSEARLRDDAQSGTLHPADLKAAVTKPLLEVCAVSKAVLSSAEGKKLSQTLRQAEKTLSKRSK
Briefly: Trypanosoma cruzi tyrosyl tRNA synthetase (TcYRS) _High Tyrosine SOP. Also: in the data most compounds retested in dose-response had high values. The format is functional. The following applies: 30 µM.

The target in experiment [8] is T4, Tyrosyl-tRNA synthetase, putative (Trypanosoma cruzi (strain CL Brener)). Description: Trypanosoma cruzi tyrosyl tRNA synthetase (TcYRS) SOP. It is filed as functional. To be noted: 30 µM.
For experiment [9], the target named is Chromo domain-containing protein 1 (Saccharomyces cerevisiae (strain ATCC 204508 / S288c) (Baker's yeast)) (UniProt P32657). Briefly: ScCHD-1 Enzyme Inhibition Assay. Also: in the data most compounds retested in dose-response had high values. It is filed as functional. The following applies: 30 µM.
Chain of Chromo domain-containing protein 1 (Saccharomyces cerevisiae (strain ATCC 204508 / S288c) (Baker's yeast)) (P32657 whole entry, the tested form may be a part): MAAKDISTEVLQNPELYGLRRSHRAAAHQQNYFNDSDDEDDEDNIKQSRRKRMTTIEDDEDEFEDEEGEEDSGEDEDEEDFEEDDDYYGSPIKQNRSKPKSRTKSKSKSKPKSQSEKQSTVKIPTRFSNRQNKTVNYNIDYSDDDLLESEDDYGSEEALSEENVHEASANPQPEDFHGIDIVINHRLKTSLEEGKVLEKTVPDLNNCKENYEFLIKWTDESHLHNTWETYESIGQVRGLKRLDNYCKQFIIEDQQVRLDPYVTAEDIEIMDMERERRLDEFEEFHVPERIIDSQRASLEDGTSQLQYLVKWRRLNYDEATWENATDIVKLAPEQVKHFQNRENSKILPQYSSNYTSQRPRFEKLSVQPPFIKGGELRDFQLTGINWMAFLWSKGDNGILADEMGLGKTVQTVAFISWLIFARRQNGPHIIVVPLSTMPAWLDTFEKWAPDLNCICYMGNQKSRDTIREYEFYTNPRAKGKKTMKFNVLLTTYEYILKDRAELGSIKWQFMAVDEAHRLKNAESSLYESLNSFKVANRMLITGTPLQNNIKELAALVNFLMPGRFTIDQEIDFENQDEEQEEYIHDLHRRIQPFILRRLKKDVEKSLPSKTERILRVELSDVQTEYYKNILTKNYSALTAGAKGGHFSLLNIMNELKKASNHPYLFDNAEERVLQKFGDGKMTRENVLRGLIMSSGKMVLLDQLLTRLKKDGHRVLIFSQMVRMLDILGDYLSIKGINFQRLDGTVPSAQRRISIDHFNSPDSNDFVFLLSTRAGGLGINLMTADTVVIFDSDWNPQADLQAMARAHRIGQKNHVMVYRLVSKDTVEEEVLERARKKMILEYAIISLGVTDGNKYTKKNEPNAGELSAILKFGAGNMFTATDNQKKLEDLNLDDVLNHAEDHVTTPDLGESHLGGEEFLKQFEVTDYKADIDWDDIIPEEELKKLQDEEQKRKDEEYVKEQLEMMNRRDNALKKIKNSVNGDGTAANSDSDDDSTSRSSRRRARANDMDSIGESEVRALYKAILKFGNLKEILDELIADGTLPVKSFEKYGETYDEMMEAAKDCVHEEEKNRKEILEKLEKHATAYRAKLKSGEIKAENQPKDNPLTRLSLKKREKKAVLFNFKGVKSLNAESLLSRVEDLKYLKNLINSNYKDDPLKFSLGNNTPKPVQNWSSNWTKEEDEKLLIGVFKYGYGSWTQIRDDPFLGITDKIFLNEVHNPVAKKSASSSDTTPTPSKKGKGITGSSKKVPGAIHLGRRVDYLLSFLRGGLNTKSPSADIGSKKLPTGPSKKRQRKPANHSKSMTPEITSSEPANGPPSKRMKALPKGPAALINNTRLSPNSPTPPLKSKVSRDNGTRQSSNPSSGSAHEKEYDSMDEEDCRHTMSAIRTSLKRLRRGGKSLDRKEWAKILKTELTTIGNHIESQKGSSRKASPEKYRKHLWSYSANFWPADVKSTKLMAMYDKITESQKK

For `CC1CCN(CCNC(=O)C2CCN(S(N)(=O)=O)CC2)CC1`, the Percent Effect in experiment [1] is -1.93%; in [2], 9.72%; in experiment [3] it was -5.79%; in experiment [4], -4.04%; in the experiment with Trypanosoma cruzi it was -3.4%; in experiment [5], 1.77%. Also, the Percent Effect in experiment [6] is 10%; in the experiment filed under Homo sapiens, 3.48%; in [7], 2.1%; in experiment [8], 5.13%; in experiment [9], -2.96%.

As to `CCN(CC)C(=O)Cn1ccc2cc(NC(=O)C3CC3)ccc21`, the Percent Effect is -5.06% in experiment [1]; 15.8% in experiment [2]; -9.59% in [3]; 7.96% in [4]; 6.39% with Trypanosoma cruzi; -3.06% in experiment [5]. The Percent Effect was 14.9% in experiment [6]; 4.68% in the experiment listed under Homo sapiens; 5.39% in experiment [7]; 21.9% in experiment [8]; -12.7% in experiment [9].

`Cn1cc(N2CCCC(NCc3cccc4c3OCCCO4)C2)cn1` (stereo unspecified): the Percent Effect is -4.17% in [1]; 16.2% in experiment [2]; -10% in [3]; 1.61% in experiment [4]; 0.472% in the experiment on Trypanosoma cruzi; -4.01% in [5]. Also, the Percent Effect was 0.721% in [6]; 3.65% in the experiment listed under Homo sapiens; 7.39% in experiment [7]; 23.5% in [8]; -7.98% in experiment [9].

Regarding `O=C(c1ccccc1-n1cccn1)N1CCCN(c2cccnn2)CC1`, the Percent Effect in experiment [1] was -2.4%; in [2], -15.6%; in experiment [3], 5.31%; in [4], 10.5%; in the experiment with Trypanosoma cruzi, -0.294%; in experiment [5], 1.05%. Further, the Percent Effect in [6] was 9.46%; in the experiment listed under Homo sapiens it was -6.03%; in experiment [7] it was 0.952%; in experiment [8], 9.41%; in experiment [9], -13.5%.

For `CCOCCC(=O)Nc1cccc(Oc2ccccn2)c1`, the Percent Effect in experiment [1] was -5.45%; in experiment [2], 0%; in experiment [3], -0.587%; in [4], 2.14%; in the experiment with Trypanosoma cruzi, 0.487%; in experiment [5] it was 2.37%. In addition, the Percent Effect was 0.288% in experiment [6]; -0.792% in the experiment filed under Homo sapiens; 0% in [7]; -5.2% in experiment [8]; 6.72% in experiment [9].

On to `CCc1c(C)nc2n(c1=O)CC(C(=O)Nc1nccs1)CS2` (stereo unspecified), for which the Percent Effect in experiment [1] is -7.87%; in [2], 13%; in [3] it was -4.33%; in [4], -3.77%; in the experiment on Trypanosoma cruzi, 5.62%; in experiment [5], 5.81%. The Percent Effect in experiment [6] was 7.31%; in the experiment filed under Homo sapiens, 4.32%; in experiment [7], 3.17%; in experiment [8], 14.1%; in [9], -7.44%.

In the case of `CSCC[C@H](N)C(=O)NCc1cc2n(n1)CCCN(C1CCCCC1)C2`, the Percent Effect in experiment [1] was -0.291%; in experiment [2], 12.5%; in experiment [3], -5.04%; in experiment [4] it was 5.09%; in the experiment on Trypanosoma cruzi, 4.37%; in experiment [5], 36.2%. For the same compound, the Percent Effect in [6] is 13.7%; in the experiment listed under Homo sapiens, 2.41%; in [7] it was 4.21%; in [8] it was 12.8%; in [9], -3.52%.

For the compound `CCN1CC(C(=O)NCc2ccccc2-n2cccn2)CC1=O` (stereo unspecified), the Percent Effect in experiment [1] was -2.49%; in experiment [2] it was 13%; in experiment [3] it was 0.208%; in [4] it was 2.02%; in the experiment with Trypanosoma cruzi it was 2.45%; in experiment [5], -1.05%. The Percent Effect is 15% in [6]; 11% in the experiment listed under Homo sapiens; 5.71% in experiment [7]; 23.5% in experiment [8]; -8.96% in experiment [9].

`Cc1c(C(=O)NCC(C)C)nnn1-c1cccc2c1CCN(C)C2`: the Percent Effect in [1] was -4.34%; in experiment [2] it was 2.63%; in experiment [3] it was 0.913%; in experiment [4], 2.87%; with Trypanosoma cruzi, -0.682%; in experiment [5], -2.37%. For the same compound, the Percent Effect in experiment [6] was 11.2%; in the experiment listed under Homo sapiens, 18.4%; in [7] it was 5.32%; in experiment [8], 15.6%; in experiment [9], -0.534%.

Regarding `Nc1nc(CN2CCCC(Cn3cncn3)C2)nc2ccccc12` (stereo unspecified), the Percent Effect is 1.55% in [1]; -2.7% in [2]; -3.95% in experiment [3]; 9.62% in [4]; 3.06% in the experiment with Trypanosoma cruzi; -2.03% in [5]. Further, the Percent Effect in experiment [6] was -5.92%; in the experiment listed under Homo sapiens, 3.26%; in [7], 4.95%; in experiment [8], 6.1%; in experiment [9], 1.99%.

Consider `CCn1cc(NC(=O)NCC(O)c2ccccc2)cn1` (stereo unspecified), for which the Percent Effect in experiment [1] was -2.26%; in [2] it was 12.7%; in experiment [3] it was -8.7%; in experiment [4], 13.4%; with Trypanosoma cruzi it was -1.98%; in experiment [5], 1.52%. For the same compound, the Percent Effect in experiment [6] was 3.19%; in the experiment listed under Homo sapiens it was -8.48%; in experiment [7], 1.48%; in experiment [8], 13.9%; in [9] it was -3.66%.
